# TDP1 inh: inhibitors of human tyrosyl-DNA phosphodiesterase TDP1 | Potency, µM (titrated, usually from 130 µM), without a hit: at the top dose activity change, negative = inhibition, most hits filed as inhibitors | Q9NUW8 | 350,000 compounds, 0.28% hits | recombinant TDP1, AlphaScreen DNA substrate cleavage; note: potency is the fitted concentration of half-maximal effect; % is set by controls: 0 for no effect and ±100 for the full control effect; nearly all actives have a fitted effect of over 40% in size
# Target sequence (Q9NUW8 whole entry, looked up): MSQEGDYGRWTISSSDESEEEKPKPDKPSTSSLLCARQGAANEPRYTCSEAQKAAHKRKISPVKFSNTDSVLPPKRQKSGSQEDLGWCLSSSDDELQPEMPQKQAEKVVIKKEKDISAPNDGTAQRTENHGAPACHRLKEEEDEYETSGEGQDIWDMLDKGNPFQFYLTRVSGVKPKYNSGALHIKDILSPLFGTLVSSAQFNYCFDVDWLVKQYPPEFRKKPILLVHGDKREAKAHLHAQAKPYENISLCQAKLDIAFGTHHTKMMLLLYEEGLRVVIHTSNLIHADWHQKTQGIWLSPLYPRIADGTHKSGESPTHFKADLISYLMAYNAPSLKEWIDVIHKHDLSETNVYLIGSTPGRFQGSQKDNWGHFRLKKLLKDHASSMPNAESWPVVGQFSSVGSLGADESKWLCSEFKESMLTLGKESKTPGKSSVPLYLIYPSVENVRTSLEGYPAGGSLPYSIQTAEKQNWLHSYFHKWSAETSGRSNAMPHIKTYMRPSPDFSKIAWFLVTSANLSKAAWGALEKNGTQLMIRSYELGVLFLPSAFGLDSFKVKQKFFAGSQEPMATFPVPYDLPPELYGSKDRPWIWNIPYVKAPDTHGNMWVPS
#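 Tdp1 1 nM final; 15 min RT w/ cpd; substrate 15 nM, 5 min; beads 10 ug/ml, 10 min; AlphaScreen read. Neg ctrl: no enzyme.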
# TGFb SMAD3 inh: inhibitors of TGF-b signaling. HepG2 CAGA-GFP TGF-b/SMAD3 reporter, GFP fluorescence, 18 h; TGF-beta stimulated, 500 pg/mL final. Potency, µM (series often up to 46.1 µM), inactives show at the top dose activity, negative = inhibition, actives largely listed as inhibitors. 410,000 compounds, 1.2% hits; note: potency is the fitted concentration of half-maximal effect; % is set by controls: 0 for no effect and ±100 for the full control effect; nearly all actives have a fitted effect of over 65% in size
#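 HEPG2 CAGA-GFP reporter cells (1000/well, DMEM with 1% FBS) received compounds, then recombinant TGF-beta at 500 pg/mL final for 18 hours at 37 degrees C. Per-cell GFP summed per well was normalised to unstimulated and stimulated DMSO controls before curve fitting.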
# IL1B secr inh: blocks inflammasome-driven IL-1 beta release. AID 743279. THP-1 LPS/ATP IL-1B secretion, AlphaLISA, 16 h; stronger effect = lower value. activity change, % at 57.5 µM. 360,000 compounds, 4.7% hits; in the data active = activity change below about -50%; inconclusive = mostly about -30% to -49%; note: % is set by controls: 0 for no effect and ±100 for the full control effect
#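 Secreted IL-1B measured by AlphaLISA bead assay after 16 h compound exposure of THP-1 cells; compounds (final up to 57.5 uM) added 1 h before LPS (250 ng/mL) and ATP (1.25 mM) stimulation; lower signal means less secretion.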
# TDP1 cell CPT: growth inhibition of DT40 Tdp1-/-;hTDP1 cells with camptothecin (screen for TDP1 inhibitors); 420,000 compounds, 12% hits; AID 686979; Potency, µM (top dose mostly 46.2 µM), without a hit: top-dose activity change, negative = growth inhibition, most hits filed as inhibitors; chicken DT40 Tdp1-/-;hTDP1 cells + 20 nM CPT, ATP luminescence, 48 h; note: potency is the fitted concentration of half-maximal effect; % is set by controls: 0 for no effect and ±100 for the full control effect; nearly all actives have a fitted effect of over 55% in size
#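 Chicken DT40 Tdp1-/- cells stably complemented with human TDP1 were seeded at 400 cells/well in medium containing 20 nM camptothecin, exposed to pin-transferred compounds, and grown at 37 °C for at least 48 hr. Viability was read as ATP luminescence.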
# HepG2 viability: kills HepG2 cells in TGF-b inhibitor counter-screen. HepG2 CAGA-GFP viability, ATP luminescence, 18 h. Potency, µM (series often up to 46.1 µM), for inactives: at the highest dose activity change, negative = cytotoxicity, actives largely listed as cytotoxic. 410,000 compounds, 0.76% hits; note: potency is the fitted concentration of half-maximal effect
#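 CellTiter-Glo luminescence gave cytotoxicity after 18 hours at 37 degrees C. The cells were HepG2 CAGA-GFP in 1% FBS DMEM, stimulated with 500 pg/mL TGF-beta after compound addition. %Activity was normalised to no-cell wells (complete cell-killing) and DMSO (no toxicity), and curves were fitted and classified.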
# TDP1 cell noCPT: qHTS for Inhibitors of human tyrosyl-DNA phosphodiesterase 1 (TDP1): qHTS in cells in absence of CPT. Potency, µM (series often up to 46.2 µM), inactives show at the highest dose activity change, negative = growth inhibition, actives largely listed as inhibitors. DT40 Tdp1-/- hTDP1 cells, no CPT, ATP luminescence, 48 h. 420,000 compounds, 15% hits; note: potency is the fitted concentration of half-maximal effect; % is set by controls: 0 for no effect and ±100 for the full control effect; nearly all actives have a fitted effect of over 55% in size
#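 Chicken DT40 Tdp1-/- cells complemented with human TDP1, screened without camptothecin (DMSO vehicle only), 400 cells/well. Compounds pin-transferred, cells incubated at 37 °C for at least 48 hr. Growth read as ATP-dependent luminescence (CellTiter-Glo, 30 min at RT).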
# Active calls of the source: *; ? = inconclusive; . = not tested or not shown; [ ] = dose if it differs, or a comment. Only some compounds are listed: those with a hit (about 19% of all), similar ones and a draw of the others. Unless noted, calls come from the whole dose curve; as a rule, active = well fitted curve in the direction sought with a large enough effect; inconclusive = small, poorly fitted or top-dose-only effect, or another doubt; inactive = no such curve, though single readings can be large; an effect the other way counts as inactive or inconclusive.
SMILES,TDP1 inh,TGFb SMAD3 inh,IL1B secr inh,TDP1 cell CPT,HepG2 viability,TDP1 cell noCPT
COc1ccc(S(=O)(=O)N2CCCCC2)cc1NC(=O)CN(C)C1CCCCC1,3%,?,-70*,?,-20%,?
Cc1nc(N2CCC(C(N)=O)CC2)c2c(-c3cccs3)csc2n1,3%,-6%,23,?,16%,21µM*
CN1CCN(C(=O)CCN2C(=O)/C(=C\c3ccc(Cl)cc3)SC2=S)CC1,8%,-12%,-22,18µM*,-19%,?
O=c1c2c(nc3c(-c4ccccc4)c[nH]n13)CCC2,5%,-36%,18,?,-20%,16µM*
CCOC(=O)c1[nH]c(C)c(C(=O)OC)c1C,5%,23%,.,3%,36%,8%
O=C(Nc1ccc2c(c1)OCCO2)C1c2ccccc2OCC(=O)N1CCc1ccccc1 (stereo not drawn),.,.,-14,-1%,.,-2%
Cc1ccc(-c2noc(CCC(=O)NCCN3CCOCC3)n2)cc1,6%,8%,26,15%,-1%,-2%
COc1cccc(C(C(=O)NCc2ccccc2)N2CCN(c3ccccc3F)CC2)c1OC (stereo not drawn),.,.,-26,21µM*,.,16µM*
CN(c1ccc(C(=O)Nc2ccccc2Sc2ccccc2)cc1)S(C)(=O)=O,1%,-16%,-9,?,-7%,21µM*
[N-]=[N+]=NC1CC(CO)OC1n1ccc(=O)[nH]c1=O (stereo not drawn),2%,30%,6,16%,-27%,-5%
CCOc1ccc(/C=C(\C#N)C(=O)Nc2sc3c(c2C(=O)OC)CCC3)cc1OC,0%[12.3 µM],0%,.,3%,-4%,7%
COC(=O)c1cc(NC(=O)CN2C(=O)C(=O)N(C3CCCC3)C2=O)cc(C(=O)OC)c1,0%,?,8,-4%,-36%,5%
CCN(CC)CCn1c(-c2ccccc2)nc2c(NCCOC)nc(C)nc21,5%,.,.,.,.,.
C=CCNC(=O)N1CCc2nc(CCCC)c3c(c2C1)CO[C@@H](C)C3,5%[12.3 µM],.,.,.,.,.
CCCNC(=O)COC(=O)/C=C/c1cccc(F)c1,-1%,2%,0,2%,12%,-2%
CCc1cccc(CC)c1NC(=O)CSc1nc2ccc(N3C(=O)C4C(C3=O)[C@H]3C=C[C@@H]4C3)cc2s1 (stereo partly drawn),2%,-1%,-6,?,-18%,8.2µM*
COC(=O)c1ccc2c(=O)n(CCCCCC(=O)N3CCN(c4cc(Cl)ccc4C)CC3)c(=O)[nH]c2c1,2%,?,.,7.3µM*,-8%,5.8µM*
CCc1ccc(-n2nc(C)c3c(C(=O)Nc4cc(C)ccc4C)cc(C)nc32)cc1,-1%,-30%,.,?,-21%,?
O=C(COC(=O)C1C2CC3OC(=O)C1C3C2)Nc1cccc(C(F)(F)F)c1 (stereo not drawn),5%[0.0935 µM],1%,-4,-8%,-15%,-10%
CC(=O)c1ccc(NC(=O)CSc2nnc3ccc(-c4ccc(Br)cc4)nn23)cc1,0%,-27%,.,?,-20%,?
C/C(=N\NC(=O)CSc1nc(C)cc(C)n1)c1cccc([N+](=O)[O-])c1,5%,7%,59,-4%,0%,-15%
COc1ccc(CCNC(=O)c2ccc3[nH]c(C)c(C)c3c2)cc1OC,8%,-35%,.,?,-33%,23µM*
CS(=O)(=O)c1ccc(Nc2nc(C(N)COCc3ccccc3)cs2)cc1 (stereo not drawn),.,-34%,-3,21µM*,-2%,21µM*
COc1ccc(Cl)cc1NC(=O)Cn1c(=O)n(Cc2ccco2)c(=O)c2cccnc21,-3%,14%,.,?,5%,16µM*
COC(=O)c1ccc(N2CCN(C)CC2)c(NC(=O)c2sc3ccccc3c2Cl)c1,.,10%,-14,23µM*,-9%,16µM*
SMILES,TDP1 inh,TGFb SMAD3 inh,IL1B secr inh,TDP1 cell CPT,HepG2 viability,TDP1 cell noCPT
CN(CC(=O)Nc1ccc(Cl)c(Cl)c1)CC(=O)N1CCCCCC1,.,1%,-15,?,-26%,26µM*
C[C@H](NC(=O)OC(C)(C)C)c1nnc(SCC(=O)c2ccc(Cl)cc2)o1,4%,-11%,12,16µM*,-25%,21µM*
CC(=O)Nc1nonc1-c1nnc(SCC(=O)Nc2ccc(C)c(Cl)c2)n1-c1ccccc1,2%,-2%,.,?,0%,16µM*
CCCNC(=O)CCc1nnc2ccc(N3CCN(c4cccc(OC)c4)CC3)nn12,-3%,-11%,.,-12%,-1%,?
CCOCCCNC(=O)c1ccc2c(c1)ncn2-c1ccc(C)cc1C,.,3%,-16,-26%,1%,16µM*
COc1ccc(S(=O)(=O)c2c(C(=O)c3ccc(C)c(C)c3)cnc3ccc(F)cc23)cc1,5%,15%,.,7.3µM*,-16%,6.5µM*
COC(=O)[C@H](COC(C)(C)C)NC(=O)O[C@@H]1Cc2cc(OC)ccc2O[C@H]1c1cccc(OC)c1,11%,.,.,.,.,.
COc1ccc(N2CC(NC(=O)C3CCCC3)CC2=O)cc1OC (stereo not drawn),3%,-1%,.,-13%,0%,-3%
CN1CCN(S(=O)(=O)Cc2ccc(Cl)cc2)CC1,3%,-1%,9,-24%,-21%,-2%
CCC1=Nc2cc(C(=O)NCC3CCCO3)ccc2Sc2ccc(Cl)cc21 (stereo not drawn),.,?,114,3.7µM*,-19%,4.1µM*
O=C(O)C1CC=CCC1C(=O)N1CCc2ccccc21 (stereo not drawn),22µM*,4%,29,-14%,-82%,-6%
Clc1cc2cccnc2c2ncccc12,0%,?,230,-5%,-41%,1%
COc1ccc(/C=N/NC(=O)CCCOc2ccc(Cl)cc2Cl)cc1[N+](=O)[O-],3%,-28%,-6,?,-25%,16µM*
O=C(Nc1cccc(NC(=O)c2cccs2)c1)c1ccc(Br)o1,.,12%,-11,-25%,-15%,21µM*
